Compound activity (PubChem BioAssay)
CYP2C19 activ = cytochrome P450 2C19 (human) activation | P33261 | recombinant CYP2C19, luciferin-H EGE luminescence; hits give high values; 0 = fully inhibited enzyme, 1 = untreated enzyme | activation factor at 5 µM | 96,000 tested, under 10 active | AID 1025;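 active means activation factor of at least 2 at 5 µM in the primary screen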;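 further: 0 = wells with 2.5 mM tranylcypromine and 1 = vehicle-only wells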
Target sequence (P33261 whole entry, looked up): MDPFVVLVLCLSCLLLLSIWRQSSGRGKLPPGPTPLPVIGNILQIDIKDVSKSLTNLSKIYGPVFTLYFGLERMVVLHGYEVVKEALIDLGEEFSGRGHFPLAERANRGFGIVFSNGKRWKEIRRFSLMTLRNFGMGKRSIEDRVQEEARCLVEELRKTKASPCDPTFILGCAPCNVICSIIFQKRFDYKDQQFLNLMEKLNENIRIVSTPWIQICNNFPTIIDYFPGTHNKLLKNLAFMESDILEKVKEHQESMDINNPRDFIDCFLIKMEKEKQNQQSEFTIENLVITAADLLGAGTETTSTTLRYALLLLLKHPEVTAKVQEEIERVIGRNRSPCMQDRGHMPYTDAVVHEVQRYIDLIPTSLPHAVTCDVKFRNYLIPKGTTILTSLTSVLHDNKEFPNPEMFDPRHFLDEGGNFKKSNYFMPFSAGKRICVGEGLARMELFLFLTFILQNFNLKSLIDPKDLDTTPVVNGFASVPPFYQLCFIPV
CYP2C9 inh = human CYP2C9 inhibition; P11712; inhibition, % at 5 µM; AID 777; hit rate 20% among 96,000; CYP2C9 Supersomes, luciferin-H conversion, luminescence;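 active means blocking of liver enzyme CYP2C9 beyond about 50% at 5 µM, limit read from the data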
CYP2C19 inhib = inhibitors of human CYP2C19; CYP2C19 Supersomes, luciferin-H EGE luminescence, 30 min; inhibition, % at 5 µM; hit rate 21% among 96,000;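 active means CYP2C19 inhibition above a set limit at 5 µM in the primary screen, cut at about 50% in these data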;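 further: plate controls were negative control wells for no effect and 2.5 mM tranylcypromine positive control for full effect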
PostGolgi yeast = growth inhibition of a yeast mutant, post-Golgi transport screen. post-Golgi transport phenotypic cell assay. hit rate 0.9% among 98,000. inhibition, % at 10 µM;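 further: yeast cells grown in 1536-well plates; yeast grown about 18 h at 30C before absorbance read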
CYP2C9 activ = increases human cytochrome P450 2C9 activity. P11712. recombinant CYP2C9, luciferin-H conversion, luminescence; hits give high values; factor 1 = untreated enzyme, 0 = blocked. hit rate 1.4% among 96,000. activation factor at 5 µM;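 active means activation factor of 2 or more for CYP2C9 at a 5 µM dose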;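 further: 0 = sulfaphenazole-blocked wells and 1 = vehicle-only wells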
PostGolgi ctrl = yeast control strain growth, post-Golgi counter-screen | efflux-deficient yeast background strain, growth absorbance A615, 16 h | inhibition, % at 10 µM | hit rate 5% among 98,000 | AID 738
Active calls of the source: *; nt = no result given. A selection: hits, their analogues and other compounds. The true share with any hit is near 32%. Unless noted, no stated cut-off is given here; in the data, active means inhibition above about 30%; inactive means the rest.

SMILES | CYP2C19 activ | CYP2C9 inh | CYP2C19 inhib | PostGolgi yeast | CYP2C9 activ | PostGolgi ctrl
CCc1c(C)n2nc(C)cc2[nH]c1=O | 1.2 | -33 | -21 | 5 | 1.3 | -9
CCc1nc2ccccc2n1Cc1cc(=O)n2cc(C)ccc2n1 | 0.8 | 36 | 16 | 0 | 0.6 | 2
COc1cccc(C2CC(c3ccc(C)cc3)n3ncnc3N2)c1 (stereo not given) | 0 | 63* | 97* | 9 | 0.4 | 4
O=C(O)C1CCCN1S(=O)(=O)c1ccc2[nH]c(=O)c(=O)[nH]c2c1 (stereo not given) | 1.1 | -11 | -9 | 5 | 1.1 | 13
c1ccc(-n2ncc3c(N4CCN(CCOc5cccc6ccccc56)CC4)ncnc32)cc1 | 0.5 | 76* | 48 | 1 | 0.2 | 32*
CCOc1cc(C=O)c(Br)cc1OC1CCCC1 | 0.9 | 16 | 11 | 8 | 0.8 | 18
O=C(Nc1ccon1)c1cc2c(s1)CCCCCC2 | 0.5 | 69* | 55* | 19 | 0.3 | 9
Cc1cc(C)n(-c2nc3ccccc3c(=O)n2OCC(=O)OCc2ccccc2)n1 | 0.9 | 18 | 6 | 4 | 0.8 | 8
CCOC(=O)c1ccc(NC(=O)CN(c2ccc(C)cc2)S(=O)(=O)c2c(C)n[nH]c2C)cc1 | 0.8 | 76* | 19 | -7 | 0.2 | 2
COC(=O)c1cc(Br)c(=O)n(CCc2ccc(F)cc2)c1 | 0.1 | 56* | 94* | -3 | 0.4 | 16
O=C(C1CC(=O)N(C2CCCC2)C1)N1CCC(Cc2ccccc2)CC1 (stereo not given) | 0.9 | 32 | 5 | 2 | 0.7 | 10
CC(C)Oc1ccc(C(=O)NC2(C(F)(F)F)N=C3SCCN3C2=O)cc1 (stereo not given) | 1.2 | 14 | -17 | 4 | 0.9 | 26
Cc1onc(-c2c(F)cccc2Cl)c1C(=O)N1CCc2ccccc2C1 | 0 | 68* | 96* | 1 | 0.3 | 5
COC(=O)c1c(C)[nH]c(C(C)=O)c1C | 0.6 | 55* | 44 | -4 | 0.5 | -4
O=C(c1ccco1)N1CCN(Cc2nc3ccccc3c(=O)n2-c2ccc(F)cc2)CC1 | 0.6 | 70* | 36 | -4 | 0.3 | 16
O=C(O)CCNS(=O)(=O)c1ccccc1 | 1 | 6 | 3 | 6 | 0.9 | 9
C=CCOc1ccc(/C(CC)=N/O)cc1OC | 0.9 | 2 | 14 | 6 | 1 | -3
Cc1ccc(S(=O)(=O)NC(C)(C)CSc2nnc(Nc3ccccc3)s2)cc1 | 0.6 | 9 | 36 | 3 | 0.9 | 34*
O=C(Nc1ccc(-c2nc3ccccc3o2)cc1)c1ccc2c(c1)OCO2 | 0.9 | 15 | 7 | -5 | 0.9 | 6
O=C(CSc1nnc(-c2cc3ccccc3cc2O)n1Cc1ccco1)c1ccc(F)cc1 | 0.1 | 100* | 94* | -3 | 0 | 80*
CC(=O)C1=C(O)C(=O)N(CCCn2ccnc2)C1c1ccc(C)cc1 (stereo not given) | 0.4 | 47 | 60* | -2 | 0.5 | -1
CC(=O)N1CCC(=O)N(C(C)C)c2ccccc21 | 1.1 | 4 | -7 | -3 | 1 | 7
Cc1cc(C)c(-c2cc(C(F)(F)F)no2)c(=O)[nH]1 | nt | nt | nt | 6 | nt | 6
C=CCOC(=O)/C(=C/c1ccco1)NC(=O)/C=C/c1ccccc1 | 0.2 | 73* | 77* | -7 | 0.3 | -9
C=CCNC(=S)NNC(=O)c1ccc(OCC(C)C)cc1 | 1 | 8 | -2 | 1 | 0.9 | 5
SMILES | CYP2C19 activ | CYP2C9 inh | CYP2C19 inhib | PostGolgi yeast | CYP2C9 activ | PostGolgi ctrl
CCN(CCCNC(=O)C1CCCN(S(=O)(=O)CC)C1)c1cccc(C)c1 (stereo not given) | 1 | -23 | 2 | -2 | 1.2 | 8
Cc1ccc(CNC(=O)C2CC(=O)OC23CCCC3)c(C)c1 (stereo not given) | nt | nt | nt | 3 | nt | 4
C=CCn1c(SCC(=O)Nc2ccc3c(c2)OCO3)nnc1-c1ccccc1OC | 0.2 | 89* | 83* | -2 | 0.1 | 8
CN(C)c1nc(-c2ccccc2)nnc1C(F)(F)F | 0.8 | -47 | 25 | 4 | 1.5 | 12
CCn1c(=O)c(C(=O)CN2CCOCC2)c(N)n(Cc2ccccc2)c1=O | 1.2 | -18 | -19 | -2 | 1.2 | 9
CCCCCCC(=O)Nc1nc(C)c(-c2csc(Nc3ccccc3OC)n2)s1 | 1 | 30 | -3 | -10 | 0.7 | 4
CCc1cc2ccc(C)cc2nc1SCC(=O)c1ccc(NC(C)=O)cc1 | 0.4 | 92* | 63* | -1 | 0.1 | 25
CC(=O)Oc1ccc(Oc2ccc(-c3noc(C)n3)cc2)cc1 | 0.8 | 27 | 24 | -8 | 0.7 | 3
CCOC(=O)C1CCCN(S(=O)(=O)c2cccc3cccnc23)C1 (stereo not given) | 0.2 | -346 | 81* | -4 | 4.5* | -1
COCCCn1c(Cc2csc(Nc3ccc(F)cc3)n2)nnc1SCC(N)=O | 1 | 21 | 1 | -5 | 0.8 | -8
O=C(CNS(=O)(=O)c1ccccc1)Nc1ccc(C(F)(F)F)cc1 | 0.5 | 30 | 51* | -1 | 0.7 | 14
O=C(Nc1ccc2c(c1)OCO2)NC1(C(F)(F)F)Oc2ccccc2O1 | 0.8 | 33 | 22 | -1 | 0.7 | 17
O=C(NCC1COc2ccccc2O1)C1CCCN(S(=O)(=O)c2cccc3cccnc23)C1 (stereo not given) | 0.2 | -93 | 75* | 2 | 1.9 | 23
Cc1cc(/C=C(/C#N)c2nc3ccccc3[nH]2)c(C)n1-c1cccc([N+](=O)[O-])c1 | 0.6 | 81* | 40 | 34* | 0.2 | 10
COc1ccc(CCn2c(N)c(S(=O)(=O)c3cccs3)c3nc4ccccc4nc32)cc1OC | nt | nt | nt | -15 | nt | 10
O=C(CSc1nc2c(sc3ccccc32)c(=O)n1CCc1ccccc1)NCc1ccco1 | 0.6 | 52* | 42 | 1 | 0.5 | 3
CCOc1cc(CNn2nnnc2N)cc(Cl)c1OCC(=O)NC(C)(C)C | 0.1 | 29 | 91* | 9 | 0.7 | 6
CCCC(C(=O)Nc1nccs1)c1ccccc1 (stereo not given) | 0.5 | 48 | 54* | 8 | 0.5 | 11
Cc1cccc(-c2noc(CN(C(=O)c3c(-c4ccccc4Cl)noc3C)C(C)C)n2)c1 | 0.1 | 63* | 91* | -20 | 0.4 | 13
O=S(=O)(Cc1ccccc1)N1CCCC1 | 0.7 | -11 | 31 | -6 | 1.1 | 6
O=C(CSc1ccc(Cl)cc1)N1CCOCC1 | 0.3 | -17 | 74* | 9 | 1.2 | -2
Cc1cc(-c2nnc3sc(C4CCCCC4)nn23)n[nH]1 | 0.3 | 2 | 73* | 18 | 1 | 9
